Screening results: PubChem BioAssay, several laboratories
Mtb UGM inh: M. tuberculosis UGM enzyme inhibitors, primary screen, biochemical, fluorescence polarization, single point. UDP-galactopyranose mutase (Mycobacterium tuberculosis (strain ATCC 25618 / H37Rv)), …. purified UGM, fluorescence polarization probe displacement. inhibition, % at 10 µM. actives 0.06% (n = 320,000); in the data active means inhibition above about 10%, passing the limit was not always enough
RecA splice inh: Mtb RecA intein splicing inhibitors, primary screen, biochemical, fluorescence, HTS; Protein RecA (Mycobacterium tuberculosis (strain ATCC 25618 / H37Rv)), P9WHJ3; cell-free RecA intein splicing; inhibition, % (concentration not given with the values); actives 0.75% (n = 290,000); AID 2221, 2009; in the data active means inhibition above about 30%;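 further: 0% = vehicle wells and 100% = reference inhibitor control wells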
GDH-TPI inh: GDH-TPI coupling enzyme inhibitors, primary screen, artefact control for M. tuberculosis FBA inhibitor project, biochemical, absorbance, full deck; GDH-TPI coupled enzyme counterscreen, NADH absorbance; inhibition, % at 4.8 µM; actives 1.2% (n = 360,000); in the data active means inhibition above about 30%;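 further: 0% = DMSO wells and 100% = wells lacking the enzyme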
Mtb betalactam: beta-lactam sensitization of Mtb H37Rv, H37Rv | AID 434955, 2010 | M. tuberculosis H37Rv growth with meropenem, percent inhibition | inhibition, % at 25 µM | actives 0.27% (n = 330,000);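 further: growth measured after seven days incubation then overnight dye step; 0% = bacteria only wells and 100% = bacteria with antibiotic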
Rv3671c protease: Rv3671c serine protease inhibitors, primary screen, biochemical, fluorescence polarization, M. tuberculosis H37Rv. inhibition, % at 5.96 µM. AID 2606, 2010. actives 0.048% (n = 320,000). P9WHR9; in the data active means inhibition above about 38%;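 further: extracellular domain of Rv3671c used as enzyme; 0% = enzyme with DMSO and 100% = no enzyme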
Target sequence (P9WHR9 whole entry, looked up, the tested form may be a part): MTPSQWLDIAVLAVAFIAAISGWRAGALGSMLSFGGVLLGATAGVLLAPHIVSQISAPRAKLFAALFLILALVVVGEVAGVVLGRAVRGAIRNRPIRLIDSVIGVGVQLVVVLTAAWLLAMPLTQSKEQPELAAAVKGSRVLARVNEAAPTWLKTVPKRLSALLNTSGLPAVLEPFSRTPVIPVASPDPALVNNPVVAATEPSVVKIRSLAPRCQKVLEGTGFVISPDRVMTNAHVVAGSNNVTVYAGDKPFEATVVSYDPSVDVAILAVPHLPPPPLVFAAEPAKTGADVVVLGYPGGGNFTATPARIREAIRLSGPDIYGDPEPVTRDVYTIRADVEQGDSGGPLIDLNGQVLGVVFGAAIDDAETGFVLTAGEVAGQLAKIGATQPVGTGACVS
Mtb FBA inh: Mtb FBA enzyme inhibitors, primary screen, biochemical, fluorescence, strain H37Rv; purified M. tuberculosis FBA, fluorescence read-out; inhibition, % at 1 µM; actives 2.3% (n = 360,000); in the data active means inhibition above about 27%;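 further: 0% = vehicle and 100% = reference inhibitor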
GFP chromo cs: counter-screen: blocks GFP chromophore formation, dose response, counter-screen, biochemical, fluorescence, homogeneous; shares compounds with RecA splice inh; cell-free GFP chromophore formation; EC50, µM; actives 83% (n = 2,100)
* marks the source's active call; other numbers are inactive results; ? = inconclusive; · = no result shown. The list is not random: actives were taken first. Their share in the collection is about 4%. Unless noted, how the calls were made is not given here.

SMILES | Mtb UGM inh | RecA splice inh | GDH-TPI inh | Mtb betalactam | Rv3671c protease | Mtb FBA inh | GFP chromo cs
Cc1cc(Nc2ccc(F)cc2)c2ccccc2n1 | · | · | 22.9 | · | · | -3.4 | ·
CCOC(=O)C1CCN(C(=O)c2c(C)oc3c2C(=O)c2ccccc2C3=O)CC1 | 0.4 | 68.9* | -8.2 | 7.4 | -30.4 | -1.3 | 4.71*
CCC(=O)NCCNC(=O)c1c(SC)nsc1SC | 0.7 | -0.7 | 2.3 | -10.9 | 3.9 | -0.6 | ·
Cc1cc(/C=C2\C(=N)N3N=C(CC(=O)N4CCOCC4)SC3=NC2=O)c(C)n1Cc1ccccc1 | -1.9 | · | 8.1 | -0.6 | 8.0 | -1.5 | ·
CCCCn1c(N)c(N(CCC(C)C)C(=O)c2ccc([N+](=O)[O-])s2)c(=O)[nH]c1=O | -0.9 | -10.2 | 9.2 | 5.9 | 3.8 | 0.7 | ·
Cc1ccccc1-n1c(SCC(=O)NCC2CCCO2)nc2c([nH]c3ccccc32)c1=O (stereo unspecified) | -0.7 | 1.1 | 7.0 | 5.9 | 2.2 | 1.9 | ·
O=C(O)c1ccc(NC2=C(Cl)C(=O)c3ccccc3C2=O)cc1 | 3.2 | 97.7* | 5.3 | -2.4 | -4.0 | 0.4 | 2.15*
O=C1CCCC2=C1C(c1ccc3c(c1)OCO3)c1c([nH]n(-c3ccccc3)c1=O)N2 (stereo unspecified) | 0.5 | 74.2* | 37.2* | -11.5 | -6.8 | -4.2 | 13.6*
Cc1ccc(C)c(NC(=O)CSc2n[nH]c(-c3ccccn3)n2)c1 | 1.9 | 50.5* | -0.7 | 93.0 | 6.5 | 4.3 | >38
Cc1ccc(C2C(C#N)=C(N)Oc3n[nH]c(-c4cccs4)c32)s1 (stereo unspecified) | -1.1 | 66.7* | -0.9 | -8.1 | -16.2 | 0.1 | 8.81*
COc1ccc(CNC(=O)c2cnc3cc(C)ccn3c2=O)cc1 | 2.9 | -2.9 | 7.2 | -0.6 | -6.8 | 5.4 | ·
CCCCn1c(=O)[nH]c(=O)c2c1nc(-c1ccc(OCCC)c(OCC)c1)n2CCOC | -0.3 | 1.3 | 5.3 | 1.7 | 3.6 | 21.3 | ·
CCOc1ccc(-c2cc(C(=O)Nc3ccc(C)c(NS(C)(=O)=O)c3)[nH]n2)c(C)c1 | · | · | 0.4 | · | · | -1.6 | ·
Cc1ccccc1Nc1cc2ccccc2c(=O)[nH]1 | 1.5 | 71.5* | 13.6 | 66.1 | -125.8 | 7.5 | ?
Cc1cc(C)c2c(ccc3ccccc32)n1 | · | · | 3.2 | · | · | 0.4 | ·
COc1ccc(CN2C[C@@H](CO)O[C@@H](n3cnc4c(N(C)C)ncnc43)C2)cc1 | · | · | 3.6 | · | · | 1.9 | ·
COC(=O)c1cccc(-c2ccc(C(c3c(C)[nH][nH]c3=O)c3c(C)[nH][nH]c3=O)o2)c1 | -1.4 | 100.3* | 1.9 | -0.5 | -78.8 | -6.1 | 0.536*
Cc1c(C(=O)O)sc2nc(CSc3ncc(C(F)(F)F)cc3Cl)[nH]c(=O)c12 | -0.3 | -0.3 | 8.2 | -7.5 | 3.3 | 2.8 | ·
COc1ccc(-c2oc(NC(=O)CCl)c(C#N)c2-c2ccc(OC)cc2)cc1 | -0.5 | 90.2* | 12.9 | 98.0 | 29.4 | 3.1 | 1.43*
O=C(N/N=C/C=C/c1cccc([N+](=O)[O-])c1)c1ccncc1 | 1.2 | -1.6 | -13.8 | 98.0 | 12.5 | -0.6 | ·
COc1ccc(C)cc1NC(=O)c1cccc(-c2ccc(OC(C)=O)cc2)c1 | 2.7 | 28.8 | -4.2 | 9.7 | -10.2 | -2.4 | ·
COc1cc(C(C(=O)NC2CCCCC2)N(CCN2CCOCC2)C(=O)C2COc3ccccc3O2)cc(OC)c1OC (stereo unspecified) | 1.8 | 46.6* | -3.5 | -1.3 | -2.1 | -1.0 | >38
CC(=O)Nc1ccc(NC(=O)c2nc(S(=O)(=O)Cc3ccccc3)ncc2Cl)cc1 | -0.8 | 39.9* | 9.6 | 1.5 | -3.0 | 1.8 | 26.1*
N#CC1=C(N)N(c2ccccc2)C(c2ccccc2)C1(C#N)C#N (stereo unspecified) | 2.8 | 43.4* | 9.5 | 18.9 | 12.0 | 15.5 | 30.8*
Cc1ccc(N2C(=O)C(Cl)=C(N3CCN(C)CC3)C2=O)c(C)c1 | 1.3 | 81.4* | 7.5 | 95.5 | -6.9 | -6.4 | 6.44*
SMILES | Mtb UGM inh | RecA splice inh | GDH-TPI inh | Mtb betalactam | Rv3671c protease | Mtb FBA inh | GFP chromo cs
O=C1Cc2ccccc2C(=O)N1Cc1ccccc1 | 4.2 | 90.4* | 12.7 | -8.4 | -51.8 | 4.5 | 1.87*
O=C(NC1CCCC1)C(c1ccc(Cl)cc1)N(Cc1ccc(F)cc1)C(=O)CCl (stereo unspecified) | -4.4 | 67.1* | -8.4 | -1.0 | -2.7 | -1.8 | 2.71*
CCSc1c([N+](=O)[O-])c(=O)n(-c2ccccc2)c2ccccc12 | -1.1 | 39.9* | -6.2 | 70.1 | -8.5 | -8.2 | >38
CC(C)c1ccc2oc(-c3ccc(NC(=O)c4ncn[nH]4)cc3)nc2c1 | -2.0 | -0.2 | · | 61.8 | -14.9 | · | ·
Cc1ccc(C)c(NC(=O)CN(C)C(=O)C2=NNC(=O)CC2)c1 | 2.1 | · | 8.4 | -3.6 | 0.0 | -1.1 | ·
CC(=O)Nc1ccc(NC(=O)C(C)OC(=O)CNS(=O)(=O)/C=C/c2ccc(C)cc2)cc1 (stereo unspecified) | -0.5 | -8.9 | -7.9 | -4.4 | 1.6 | -0.9 | ·
Nc1ccc(Nc2ccccc2N)cc1 | 0.7 | 58.3* | -1.4 | 99.8 | 2.3 | 3.2 | 19.7*
COc1ccc(CNC(=O)C(C)Sc2nc3ccccc3c(=O)n2CCCN2CCOCC2)cc1 (stereo unspecified) | 1.1 | -3.7 | 8.5 | -2.0 | -2.1 | 0.3 | ·
Cc1cccc(C(=O)NCC(=O)Nc2ccncc2)c1 | · | -0.9 | -3.2 | -7.1 | -8.8 | -2.6 | ·
COc1ccc(NC(=O)/C(Cl)=C(/Cl)S(=O)(=O)Cc2ccc(C)cc2)cn1 | · | 89.3* | 1.1 | · | · | -1.1 | 6.67*
COc1ccc(CC(=O)N(C)CC(=O)Nc2ccc(F)cc2)cc1S(=O)(=O)N1CCOCC1 | -1.3 | · | 11.2 | -8.7 | -2.2 | -0.4 | ·
O=C(Oc1ccccc1N1C(=O)CCC1=O)c1ccco1 | 0.6 | 35.6* | -2.3 | 1.1 | 4.8 | 1.3 | >38
O=C(NC1CCCC1)C(c1ccc(F)cc1)N(Cc1ccc(Cl)cc1)C(=O)CCl (stereo unspecified) | 3.9 | 59.1* | 3.7 | 10.6 | -2.1 | 1.8 | 6.99*
O=C(c1nnsc1S(=O)c1ccc(Cl)cc1)N1CCOCC1 (stereo unspecified) | · | 26.1 | 8.5 | · | · | -0.1 | ·
